Screening results: PubChem, National Center for Advancing Translational Sciences (NCATS)
FMDV inh: antivirals against foot and mouth disease virus | Potency, µM (titrated, usually from 57.9 µM), for the others: at the highest dose activity change, negative = inhibition, usual class: inhibitors | FMDV antiviral cell-based qHTS | hit rate 1.2% among 410,000; calls by dose curve; tested in HEK293T cells; note: read-out not given here; potency is the fitted concentration of half-maximal effect; nearly all actives have a fitted effect of over 45% in size
HCV inhibitor: HCV inhibition; hit rate 3.4% among 340,000; Huh7.5.1 HCVcc-Cre infection, luciferase reporter, 44 h; Potency, µM (titrated, usually from 41.8 µM), for the others: at the top dose activity change, negative = inhibition, hits mostly inhibitors; AID 651820; active = well fitted inhibition curve with a large enough effect; inconclusive = small, poorly fitted or top-dose-only effect, or another doubt; inactive = no such curve, though single readings can be large or run the other way; note: potency is the fitted concentration of half-maximal effect
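Reporter virus HCVcc-Cre (~0.5 moi) infects cells exposed to compound; seeding density 1,000 cells/well with 4 h settling beforehand. Luminescence, 15 sec read, taken 44 h post-infection following a 15 min RT substrate incubation.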
Marburg entry inh: inhibitors of Marburg virus binding or cell entry; Marburg virus pseudotyped entry inhibition, cell reporter; AID 540276; Potency, µM (top dose mostly 37.8 µM), without a hit: at the highest dose activity change, negative = inhibition, actives largely listed as inhibitors; hit rate 1.8% among 300,000; calls by dose curve; tested in HEK293 cells; note: potency is the fitted concentration of half-maximal effect
HCMV inh: blocks human cytomegalovirus replication; activity change, negative = inhibition, % at 57.5 µM; hit rate 4.5% among 410,000; HFF cells, HCMV-luciferase reporter, 72 h; active compounds read low; AID 1259415; in the data active = activity change below about -60%; inconclusive = no clear call, values can overlap the other calls; inactive = above about -39%
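Compounds were evaluated in HFFs infected with an HCMV luciferase reporter virus (MOI 1 PFU/cell). Luciferase in lysates collected 72 h post infection served as the replication measure.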
Lassa entry inh: Lassa virus entry inhibition; Lassa virus pseudotype entry inhibition, cell reporter; Potency, µM (series often up to 37.9 µM), without a hit: at the top dose activity change, negative = inhibition, hits mostly inhibitors; hit rate 1.2% among 300,000; calls by dose curve; tested in HEK293 cells; note: potency is the fitted concentration of half-maximal effect; nearly all actives have a fitted effect of over 50% in size
Active calls of the source: *; ? = inconclusive; nt = no result given; + = active, no number; [ ] = dose if it differs, or a comment. In the library only some 7.9% were active in any assay of this set; here they are far more common. % is set by controls: 0 for no effect and ±100 for the full control effect.

SMILES	FMDV inh	HCV inhibitor	Marburg entry inh	HCMV inh	Lassa entry inh
COc1cc(OC)cc(-c2cc3nc(C)c(CCC(=O)Nc4ccc(F)c(Cl)c4)c(C)n3n2)c1	32µM*	nt	?	-62*	-21%[46.1 µM]
Cc1ncc2c(c1CNC(=O)/C=C/c1cccs1)CCN(C(=O)c1noc3c1CCCC3)C2	-2%	nt	nt	nt	nt
Cn1c(O)c(N=NC(=O)c2cc(-c3cccs3)nc3ccccc23)c2ccccc21	-3%	?	?	-9	12%
COCCn1c(-c2ccc(OC(F)(F)C(F)C(F)(F)F)cc2)nc2c1c(=O)[nH]c(=O)n2CC(C)C (stereo unspecified)	?	-27%	-5%	-2	2.8µM*
COC(=O)[C@@]1(C=C2c3ccc(F)cc3[C@@H](OC)[C@@H]2C)[C@@H]2CC=C[C@@H]21	nt	nt	0%[14.2 µM]	nt	nt
O=C(Nc1ccc(C(F)(F)F)cc1)c1cc(S(=O)(=O)NC2CCCCC2)ccc1F	-4%	nt	nt	-38	-10%[46.1 µM]
CC(=O)c1ccc(N2CCN(C(=O)CCS(=O)(=O)c3ccc(C)cc3)CC2)cc1	-6%	6%	1%	26	-6%
COc1ccc2nc(NC(=O)c3ccc(S(=O)(=O)N4CCC(C)CC4)cc3)sc2c1	?	nt	nt	25	-4%[46.1 µM]
O=C(NCc1ccccc1CN1CCCC1)c1ccc(Cl)c(N2CCCC2=O)c1	6%	18µM*	nt	-34	nt
CCOc1ccccc1C(=O)Nc1cc(-c2nc3cccnc3s2)ccc1C	5%	nt	nt	11	-1%[46.1 µM]
Cc1ccccc1N(Cc1cc(=O)[nH]c2ccccc12)C(=O)CCl	nt	nt	nt	-101*	nt
Cc1cc2c(cc1C)-c1c(ssc1=Nc1ccc(S(N)(=O)=O)cc1)C(C)(C)N2	-10%	13µM*	nt	117	nt
O=C(Cn1nc2c(cc1=O)CCCC2)NCc1ccccc1	24%	nt	nt	-9	-17%[46.1 µM]
COc1ccc(C2c3c(n(C)c4ccccc34)C(=O)N2CC(=O)Nc2ccc(C)c(Cl)c2)cc1 (stereo unspecified)	-14%	nt	nt	?	-4%[46.1 µM]
COC(=O)C1=C(C)N(Cc2cccc(C(F)(F)F)c2)C(=NCc2ccccc2C(F)(F)F)NC1c1cccc(F)c1 (stereo unspecified)	nt	nt	nt	-78*	nt
CCN(CC)c1ccc(NC(=O)CSc2nnc3nc(C)cc(C)n23)cc1	-14%	10%	-22%	-107*	14%
O=C1ON=C(c2ccccc2)/C1=C/c1ccco1	32µM*	11%	-3%[46.1 µM]	-2	4%[46.1 µM]
COc1cc(/C=N/NC(N)=S)cc(Br)c1OCc1ccccc1F	?	8.9µM*	?	?	?
CCOC(=O)C1(Cc2cccc(OC)c2)CCN(Cc2cccc(OC)c2OC)CC1	?	10µM*	?	?	-26%
COc1c(F)c(F)c(C(=O)Nc2ccc(N3CCN(C(C)=O)CC3)c(Cl)c2)c(F)c1F	?	?	?	-83*	-17%
CCN(CC)S(=O)(=O)c1cc(NC(=O)c2ccc(Br)s2)ccc1C	?	10µM*	?	-83*	?
COc1ccc(NC(=O)c2cccc(N3C(=O)C4C5C=CC(C6CC56)C4C3=O)c2)c(OC)c1 (stereo unspecified)	-30%	-29%	?	-18	18µM*
COc1ccc(N2CCC[C@@H]2/C=C/C(=O)OC(C)(C)C)cc1	nt	nt	nt	24	nt
O=C(NCc1cccnc1)/C(=C\c1ccc(-c2cccc(Cl)c2)o1)S(=O)(=O)c1ccccc1	18µM*	?	?	-103*	?
CCc1ccc2oc(C(=O)N(Cc3cccc(Cl)c3)Cc3ccco3)c(C)c2c1	-20%	nt	4%[46.1 µM]	3	-18%[46.1 µM]
SMILES	FMDV inh	HCV inhibitor	Marburg entry inh	HCMV inh	Lassa entry inh
O=C(Cn1cc2ccccc2n1)N1CCOc2ccc(C(O)C3CCCCC3)cc2C1 (stereo unspecified)	-13%	nt	nt	nt	nt
CCOC(=O)c1ccc(NC(=O)CS(=O)(=O)Cc2nc(-c3ccc(C)cc3)oc2C)cc1	3%	nt	?	-23	23%[46.1 µM]
COc1ccc(-c2[nH]ncc2N=Nc2cc(C)cc(C)c2)cc1	-14%	2.2µM*	?	10	?
C=CCn1cc(C(=O)N2CCc3ccccc3C2)c(=O)c2cc(S(=O)(=O)N(CC)CC)ccc21	15%	-3%	2%	-67*	?
Brc1ccccc1-c1nnc(SCc2nc3ccccc3s2)o1	-5%	?	?	129	?
CSc1ccc(CCNC(=O)c2c(C)oc3ncn(C)c(=O)c23)cc1	-14%	nt	nt	-8	-9%[46.1 µM]
Cc1nc2ccccc2n1-c1nc(-c2ccco2)cc(C(F)(F)F)n1	-6%	3.2µM*	?	-104*	?
Cc1cccc(OCC(=O)N2CCN(Cc3ccc([N+](=O)[O-])cc3)CC2)c1	?	?	-6%[46.1 µM]	-32	7%[46.1 µM]
CN(CC(=O)Nc1ccccc1Cl)C(=O)c1cccc(S(=O)(=O)N2CCN(Cc3ccccc3)CC2)c1	?	?	?	-80*	?
O=C(CN1Cc2ccccc2OC(c2ccsc2)C1)N1CCC(c2nc3ccccc3[nH]2)CC1 (stereo unspecified)	8%	nt	nt	nt	nt
CN(C)C=C1C(=O)N(C2CCCCC2)C(=O)N(C2CCCCC2)C1=O	18µM*	13%	-23%	33	?
O=C(NC(=S)Nc1cc(Cl)ccc1O)c1cccc(Br)c1	43%	11µM*	nt	?	nt
Fc1ccccc1N1CCN(c2nc(-c3cccs3)nc3ccccc23)CC1	?	?	16%[46.1 µM]	-28	5%
CC(=O)Oc1ccc(OC(C)=O)c(SCCCCCCl)c1	?	11µM*	?	-72*	?
COC(=O)CN1C(=O)[C@H]2[C@@H](c3ccc(C)o3)N3C(=O)CN(CC4CC4)C(=O)[C@@]3(Cc3ccccc3)[C@H]2C1=O	-6%	-10%	nt	-93*	nt
COc1cccc(/C=N/NC(=O)c2c(C)nc3ccc(Cl)cn23)c1O	11%	2.5µM*	1µM*	-99*	?
CC1S/C(=C(\C#N)C(=O)NCc2ccco2)N(c2ccc(F)cc2)C1=O (stereo unspecified)	-11%	4%	-5%	-97*	?
CCN(CC)Cc1ccc(Nc2nccc(-c3cnn4ncccc34)n2)cc1	nt	nt	nt	nt	0.04µM*
Clc1ccc(-n2nnnc2-c2ccno2)cc1	-4%	15%	21%[46.1 µM]	32	7%[46.1 µM]
Cc1ccc(Cl)cc1N1CCN(C(=O)CCn2c(=O)c3cccn3c3cccnc32)CC1	?	nt	nt	-3	0%[46.1 µM]
